The source of these data is publication PMC7862700, “An all-to-all approach to the identification of sequence-specific readers for epigenetic DNA modifications on cytosine”.

Holding throughout (experiment): DAPPL (digital affinity profiling via proximity ligation, sequencing); 10 mM Tris-HCl pH 7.5, 50 mM NaCl, 1 mM DTT, 4% glycerol, room temperature, 30 min; GST-TFs on glutathione beads, 16-mer random dsDNA library, 0.1% formaldehyde crosslink after washing; high values mean tight binding
Common to all, as to conditions: protein: recombinant; tags: N-terminal GST; dsDNA, one strand shown

The target in one test is T1, FLI1 (Homo sapiens, UniProt Q01543 1-452).
T1 sequence: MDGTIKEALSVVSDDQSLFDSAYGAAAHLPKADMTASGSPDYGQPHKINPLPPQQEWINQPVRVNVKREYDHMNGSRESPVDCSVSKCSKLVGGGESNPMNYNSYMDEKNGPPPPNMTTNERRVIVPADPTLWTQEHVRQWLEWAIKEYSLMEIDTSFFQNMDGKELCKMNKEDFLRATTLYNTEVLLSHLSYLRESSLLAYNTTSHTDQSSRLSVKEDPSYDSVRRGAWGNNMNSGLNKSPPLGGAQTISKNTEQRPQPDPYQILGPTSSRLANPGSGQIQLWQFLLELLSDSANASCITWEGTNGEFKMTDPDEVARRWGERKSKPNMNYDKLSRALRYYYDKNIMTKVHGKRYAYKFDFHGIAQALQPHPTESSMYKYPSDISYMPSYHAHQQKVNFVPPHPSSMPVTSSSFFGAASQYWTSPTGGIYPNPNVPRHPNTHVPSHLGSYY
An outline of the steps: (§1)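 Each value of binding signal is a hexamer's read frequency for a factor divided by the same hexamer's frequency in the tag-only sample. Barcoded, bead-captured GST fusions of human transcription factors made in yeast were pooled with that sample and incubated with 200 nmole of a random double-stranded 16-mer DNA library in Tris/NaCl/DTT/glycerol buffer at room temperature for 30 min. Washing, 0.1% formaldehyde crosslinking, proximity ligation, PCR and Illumina NextSeq500 sequencing followed.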

Another test addresses T2, ELK1 (Homo sapiens, UniProt P19419 1-428).
T2 sequence: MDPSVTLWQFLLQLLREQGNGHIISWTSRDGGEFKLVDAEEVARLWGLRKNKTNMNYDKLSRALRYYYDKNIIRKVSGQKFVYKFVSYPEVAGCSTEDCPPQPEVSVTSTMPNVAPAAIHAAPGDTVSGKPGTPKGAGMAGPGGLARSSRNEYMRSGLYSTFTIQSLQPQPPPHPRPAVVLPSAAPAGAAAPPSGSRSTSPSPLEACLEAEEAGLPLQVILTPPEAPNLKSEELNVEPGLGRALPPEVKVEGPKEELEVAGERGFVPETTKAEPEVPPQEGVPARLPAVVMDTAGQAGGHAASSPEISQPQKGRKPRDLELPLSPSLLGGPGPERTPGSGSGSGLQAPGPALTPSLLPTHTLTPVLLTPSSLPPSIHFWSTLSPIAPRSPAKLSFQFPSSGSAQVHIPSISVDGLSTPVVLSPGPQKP
In a few lines: as §1

For the next test, the target named is T3, GABPA (Homo sapiens, UniProt Q06546 1-454).
T3 sequence: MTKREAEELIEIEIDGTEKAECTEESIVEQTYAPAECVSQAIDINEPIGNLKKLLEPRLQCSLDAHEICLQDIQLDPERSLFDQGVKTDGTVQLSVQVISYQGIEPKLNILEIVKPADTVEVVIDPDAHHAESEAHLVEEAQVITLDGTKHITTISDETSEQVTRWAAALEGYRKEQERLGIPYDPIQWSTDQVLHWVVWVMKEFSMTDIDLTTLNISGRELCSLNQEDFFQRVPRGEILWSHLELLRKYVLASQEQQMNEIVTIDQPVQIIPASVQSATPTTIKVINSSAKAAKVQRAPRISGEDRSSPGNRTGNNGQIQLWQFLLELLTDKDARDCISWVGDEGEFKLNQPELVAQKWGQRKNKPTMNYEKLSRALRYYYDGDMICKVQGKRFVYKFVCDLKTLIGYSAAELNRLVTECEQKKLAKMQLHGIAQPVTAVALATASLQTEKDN
In a few lines: as §1

A further test concerns the target T4, ERG (Homo sapiens, UniProt P11308 1-479).
T4 sequence: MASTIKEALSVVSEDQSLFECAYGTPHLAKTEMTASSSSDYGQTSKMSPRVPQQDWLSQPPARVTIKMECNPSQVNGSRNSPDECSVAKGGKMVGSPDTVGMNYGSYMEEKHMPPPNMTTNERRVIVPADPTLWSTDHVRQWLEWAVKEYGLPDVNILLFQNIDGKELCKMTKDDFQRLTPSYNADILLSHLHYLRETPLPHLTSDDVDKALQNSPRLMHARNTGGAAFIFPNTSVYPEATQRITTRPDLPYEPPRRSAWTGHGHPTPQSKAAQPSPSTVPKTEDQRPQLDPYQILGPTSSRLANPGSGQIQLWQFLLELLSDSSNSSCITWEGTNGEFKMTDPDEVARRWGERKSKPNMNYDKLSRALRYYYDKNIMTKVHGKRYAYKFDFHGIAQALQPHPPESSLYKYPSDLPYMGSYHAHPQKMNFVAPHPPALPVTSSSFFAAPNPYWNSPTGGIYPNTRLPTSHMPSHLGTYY
An outline of the steps:
as §1

The target of the next test is ELF1 (Homo sapiens, UniProt P32519 1-619). An outline of the steps: as §1
The target of a further test is T5, EHF (Homo sapiens, UniProt Q9NZC4 1-300).
T5 sequence: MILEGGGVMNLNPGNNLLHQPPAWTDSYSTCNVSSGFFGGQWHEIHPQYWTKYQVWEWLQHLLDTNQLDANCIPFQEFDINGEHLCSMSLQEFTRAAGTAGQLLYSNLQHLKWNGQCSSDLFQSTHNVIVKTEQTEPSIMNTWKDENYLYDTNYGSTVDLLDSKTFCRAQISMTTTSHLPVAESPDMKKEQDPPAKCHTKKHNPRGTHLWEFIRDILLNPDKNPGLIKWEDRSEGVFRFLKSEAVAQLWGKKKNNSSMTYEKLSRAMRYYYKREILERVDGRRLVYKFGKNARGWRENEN
An outline of the steps:
as §1

The next test concerns the target SPI1 (Homo sapiens, UniProt P17947 1-270). An outline of the steps:
as §1

The next test deals with SPIB (Homo sapiens, UniProt Q01892 1-262). In a few lines: as §1
The target in another test is T6, ELK3 (Homo sapiens, UniProt P41970 1-407).
T6 sequence: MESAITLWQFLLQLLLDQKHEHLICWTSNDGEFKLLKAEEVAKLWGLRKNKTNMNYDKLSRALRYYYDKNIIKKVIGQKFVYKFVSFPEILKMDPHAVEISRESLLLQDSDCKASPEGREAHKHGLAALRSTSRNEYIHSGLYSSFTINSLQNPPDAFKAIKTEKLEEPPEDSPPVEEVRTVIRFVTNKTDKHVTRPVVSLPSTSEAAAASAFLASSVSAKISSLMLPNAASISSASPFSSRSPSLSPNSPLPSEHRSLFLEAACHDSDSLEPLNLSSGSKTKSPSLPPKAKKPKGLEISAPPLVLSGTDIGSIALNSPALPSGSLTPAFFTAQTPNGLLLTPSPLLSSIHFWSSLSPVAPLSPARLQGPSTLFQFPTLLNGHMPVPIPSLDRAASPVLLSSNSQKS
An outline of the steps:
as §1

The target of another test is T7, FEV (Homo sapiens, UniProt Q99581 1-238).
T7 sequence: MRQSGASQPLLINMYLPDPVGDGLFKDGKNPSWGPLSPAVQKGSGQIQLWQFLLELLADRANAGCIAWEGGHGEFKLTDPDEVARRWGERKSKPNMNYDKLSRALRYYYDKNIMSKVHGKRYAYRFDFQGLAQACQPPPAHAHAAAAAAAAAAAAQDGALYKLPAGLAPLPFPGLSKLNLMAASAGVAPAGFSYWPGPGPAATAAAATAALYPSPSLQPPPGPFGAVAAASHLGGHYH
In a few lines:
as §1

The target in the next test is ETV5 (Homo sapiens, UniProt P41161 1-510). In a few lines:
as §1

The target in another test is T8, SPIC (Homo sapiens, UniProt Q8N5J4 1-248).
T8 sequence: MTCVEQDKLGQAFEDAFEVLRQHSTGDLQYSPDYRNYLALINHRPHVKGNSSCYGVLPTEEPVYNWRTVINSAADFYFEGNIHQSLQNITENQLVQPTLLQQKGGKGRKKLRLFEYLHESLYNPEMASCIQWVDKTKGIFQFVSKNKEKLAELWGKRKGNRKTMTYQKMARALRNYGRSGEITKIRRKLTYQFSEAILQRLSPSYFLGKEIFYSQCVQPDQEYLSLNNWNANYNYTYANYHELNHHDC
An outline of the steps: as §1

The target in the next test is ELF4 (Homo sapiens, UniProt Q99607 1-663). An outline of the steps: as §1
The target in the next test is T9, ELK4 (Homo sapiens, UniProt P28324-2 1-405).
T9 sequence: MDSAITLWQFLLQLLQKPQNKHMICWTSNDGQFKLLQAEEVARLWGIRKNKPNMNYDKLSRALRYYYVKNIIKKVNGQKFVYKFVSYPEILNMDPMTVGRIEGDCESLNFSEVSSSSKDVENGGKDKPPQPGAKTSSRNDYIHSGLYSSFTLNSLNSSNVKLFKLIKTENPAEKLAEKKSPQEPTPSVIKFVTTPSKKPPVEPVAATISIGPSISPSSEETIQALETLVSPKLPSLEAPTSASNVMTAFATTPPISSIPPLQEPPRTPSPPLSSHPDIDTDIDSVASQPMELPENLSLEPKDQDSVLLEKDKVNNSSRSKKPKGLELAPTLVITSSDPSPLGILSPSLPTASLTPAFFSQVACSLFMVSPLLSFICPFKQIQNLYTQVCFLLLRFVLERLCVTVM
An outline of the steps:
as §1

The next test addresses T10, ETV2 (Homo sapiens, UniProt O00321 1-342).
T10 sequence: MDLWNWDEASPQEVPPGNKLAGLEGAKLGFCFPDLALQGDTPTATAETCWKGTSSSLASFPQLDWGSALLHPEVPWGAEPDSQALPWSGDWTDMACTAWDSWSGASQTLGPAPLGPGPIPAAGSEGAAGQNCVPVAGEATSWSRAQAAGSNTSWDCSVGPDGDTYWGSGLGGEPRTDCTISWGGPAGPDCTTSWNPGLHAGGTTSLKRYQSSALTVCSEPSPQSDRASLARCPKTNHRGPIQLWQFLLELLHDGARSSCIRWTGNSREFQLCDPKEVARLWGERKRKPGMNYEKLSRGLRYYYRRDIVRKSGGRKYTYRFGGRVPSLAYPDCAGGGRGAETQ
An outline of the steps:
as §1

Another test deals with T11, ELF3 (Homo sapiens, UniProt P78545 1-371).
T11 sequence: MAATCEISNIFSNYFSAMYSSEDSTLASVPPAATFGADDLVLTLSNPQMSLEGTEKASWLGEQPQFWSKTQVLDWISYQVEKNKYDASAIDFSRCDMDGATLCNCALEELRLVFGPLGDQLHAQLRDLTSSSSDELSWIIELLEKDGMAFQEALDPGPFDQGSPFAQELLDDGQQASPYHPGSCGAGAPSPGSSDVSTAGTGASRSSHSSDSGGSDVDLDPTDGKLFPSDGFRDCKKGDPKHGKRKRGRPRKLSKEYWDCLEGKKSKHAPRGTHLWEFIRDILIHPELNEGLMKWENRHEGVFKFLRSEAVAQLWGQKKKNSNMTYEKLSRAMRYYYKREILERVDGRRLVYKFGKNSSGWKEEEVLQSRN
An outline of the steps: as §1

In the next test the target is ETV1 (Homo sapiens, UniProt P50549 1-477). An outline of the steps: as §1
Chain of ETV1 (P50549 whole entry): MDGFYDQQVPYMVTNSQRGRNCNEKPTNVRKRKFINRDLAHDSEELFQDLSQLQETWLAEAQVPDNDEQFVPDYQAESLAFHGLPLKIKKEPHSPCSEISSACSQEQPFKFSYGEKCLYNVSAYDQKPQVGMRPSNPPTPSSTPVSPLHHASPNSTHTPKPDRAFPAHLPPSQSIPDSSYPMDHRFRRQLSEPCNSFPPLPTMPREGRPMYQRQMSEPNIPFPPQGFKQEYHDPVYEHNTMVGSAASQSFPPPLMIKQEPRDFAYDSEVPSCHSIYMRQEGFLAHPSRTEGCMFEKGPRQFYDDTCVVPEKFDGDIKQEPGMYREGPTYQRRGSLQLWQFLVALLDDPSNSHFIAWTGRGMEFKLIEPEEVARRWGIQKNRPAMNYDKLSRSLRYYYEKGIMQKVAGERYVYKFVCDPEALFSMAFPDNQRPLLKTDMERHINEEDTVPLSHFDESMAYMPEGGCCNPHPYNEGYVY

Chain of ELF4 (Q99607 whole entry): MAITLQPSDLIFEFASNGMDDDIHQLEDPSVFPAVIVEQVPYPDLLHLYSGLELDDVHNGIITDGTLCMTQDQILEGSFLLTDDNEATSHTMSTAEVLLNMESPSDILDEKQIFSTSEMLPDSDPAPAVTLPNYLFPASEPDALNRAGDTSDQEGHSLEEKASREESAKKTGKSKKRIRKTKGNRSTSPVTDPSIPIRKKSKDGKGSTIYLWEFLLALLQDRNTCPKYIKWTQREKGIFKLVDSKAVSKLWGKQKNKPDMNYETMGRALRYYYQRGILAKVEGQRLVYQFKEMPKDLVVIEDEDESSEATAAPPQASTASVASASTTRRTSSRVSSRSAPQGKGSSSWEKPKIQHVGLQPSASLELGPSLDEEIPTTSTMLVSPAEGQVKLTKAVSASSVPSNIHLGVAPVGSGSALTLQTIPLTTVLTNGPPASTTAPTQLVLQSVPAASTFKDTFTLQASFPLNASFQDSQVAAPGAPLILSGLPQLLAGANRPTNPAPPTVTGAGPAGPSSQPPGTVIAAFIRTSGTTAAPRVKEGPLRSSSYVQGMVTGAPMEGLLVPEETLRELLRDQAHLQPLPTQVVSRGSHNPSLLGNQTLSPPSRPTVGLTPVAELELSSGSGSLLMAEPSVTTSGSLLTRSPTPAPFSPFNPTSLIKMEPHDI
Chain of ELF1 (P32519 whole entry): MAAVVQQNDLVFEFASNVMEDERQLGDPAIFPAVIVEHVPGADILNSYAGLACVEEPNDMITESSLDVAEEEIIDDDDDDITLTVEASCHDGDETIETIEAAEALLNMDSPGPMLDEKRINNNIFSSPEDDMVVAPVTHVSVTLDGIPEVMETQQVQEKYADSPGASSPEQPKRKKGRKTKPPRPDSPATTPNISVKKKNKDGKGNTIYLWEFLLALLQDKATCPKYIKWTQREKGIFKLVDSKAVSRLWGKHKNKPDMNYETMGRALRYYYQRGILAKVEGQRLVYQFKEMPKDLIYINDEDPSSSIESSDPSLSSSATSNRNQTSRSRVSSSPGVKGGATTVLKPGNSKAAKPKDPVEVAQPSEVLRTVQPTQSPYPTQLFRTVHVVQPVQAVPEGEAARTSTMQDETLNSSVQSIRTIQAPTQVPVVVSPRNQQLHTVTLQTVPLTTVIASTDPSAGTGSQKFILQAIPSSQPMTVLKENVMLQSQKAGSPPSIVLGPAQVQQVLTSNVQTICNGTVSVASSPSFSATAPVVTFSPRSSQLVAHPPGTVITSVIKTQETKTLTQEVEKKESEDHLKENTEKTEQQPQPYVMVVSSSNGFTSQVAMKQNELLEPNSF
Chain of ETV5 (P41161 whole entry): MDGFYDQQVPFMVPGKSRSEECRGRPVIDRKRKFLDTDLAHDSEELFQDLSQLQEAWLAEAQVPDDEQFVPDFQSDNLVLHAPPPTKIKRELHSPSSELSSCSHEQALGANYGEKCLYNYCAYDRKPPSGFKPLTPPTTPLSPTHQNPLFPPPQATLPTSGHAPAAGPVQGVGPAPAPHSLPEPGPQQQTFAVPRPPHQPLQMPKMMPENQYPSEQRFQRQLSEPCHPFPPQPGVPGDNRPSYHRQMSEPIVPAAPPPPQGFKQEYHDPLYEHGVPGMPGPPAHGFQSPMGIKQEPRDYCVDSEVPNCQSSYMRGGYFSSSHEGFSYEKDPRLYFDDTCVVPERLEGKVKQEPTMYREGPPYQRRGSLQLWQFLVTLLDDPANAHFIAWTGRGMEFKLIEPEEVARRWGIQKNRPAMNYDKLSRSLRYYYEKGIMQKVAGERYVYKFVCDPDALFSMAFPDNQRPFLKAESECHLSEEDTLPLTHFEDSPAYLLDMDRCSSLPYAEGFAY
Chain of SPIB (Q01892 whole entry): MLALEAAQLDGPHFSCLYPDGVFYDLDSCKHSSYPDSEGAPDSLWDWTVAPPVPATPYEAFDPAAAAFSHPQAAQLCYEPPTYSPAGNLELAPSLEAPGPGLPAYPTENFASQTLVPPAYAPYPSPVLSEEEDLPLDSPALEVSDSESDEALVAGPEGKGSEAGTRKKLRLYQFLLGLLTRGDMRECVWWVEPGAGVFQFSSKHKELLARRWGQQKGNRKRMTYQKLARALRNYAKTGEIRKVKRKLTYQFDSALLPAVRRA

As for GCTACG, the binding signal in the test with FLI1 is 1.29 fold enrichment (6-mer frequency, TF over GST control); with ELK1, 1.22 fold enrichment (6-mer frequency, TF over GST control); in the test with GABPA, 1.11 fold enrichment (6-mer frequency, TF over GST control); in the test with ERG it was 1.11 fold enrichment (6-mer frequency, TF over GST control); with ELF1 it was 1.17 fold enrichment (6-mer frequency, TF over GST control); in the test with EHF, 1.19 fold enrichment (6-mer frequency, TF over GST control). The binding signal in the test with SPI1 was 1.04 fold enrichment (6-mer frequency, TF over GST control); in the test with SPIB it was 1.16 fold enrichment (6-mer frequency, TF over GST control); with ELK3, 1.26 fold enrichment (6-mer frequency, TF over GST control); with FEV, 1.16 fold enrichment (6-mer frequency, TF over GST control); in the test with ETV5 it was 1.14 fold enrichment (6-mer frequency, TF over GST control); in the test with SPIC it was 1.12 fold enrichment (6-mer frequency, TF over GST control). Besides, the binding signal is 1.14 fold enrichment (6-mer frequency, TF over GST control) with ELF4; 1.41 fold enrichment (6-mer frequency, TF over GST control) in the test with ELK4; 1.1 fold enrichment (6-mer frequency, TF over GST control) with ETV2; 1.19 fold enrichment (6-mer frequency, TF over GST control) with ELF3; 1.25 fold enrichment (6-mer frequency, TF over GST control) with ETV1.

Consider CACGCC, for which the binding signal in the test with FLI1 was 1.12 fold enrichment (6-mer frequency, TF over GST control); with ELK1, 1.25 fold enrichment (6-mer frequency, TF over GST control); with GABPA, 1.27 fold enrichment (6-mer frequency, TF over GST control); with ERG it was 1.29 fold enrichment (6-mer frequency, TF over GST control); in the test with ELF1 it was 1.26 fold enrichment (6-mer frequency, TF over GST control); in the test with EHF, 1.18 fold enrichment (6-mer frequency, TF over GST control). In addition, the binding signal was 1.2 fold enrichment (6-mer frequency, TF over GST control) with SPI1; 1.15 fold enrichment (6-mer frequency, TF over GST control) with SPIB; 1.22 fold enrichment (6-mer frequency, TF over GST control) in the test with ELK3; 1.19 fold enrichment (6-mer frequency, TF over GST control) with FEV; 1.17 fold enrichment (6-mer frequency, TF over GST control) with ETV5; 1.01 fold enrichment (6-mer frequency, TF over GST control) with SPIC. Also, the binding signal with ELF4 is 1.25 fold enrichment (6-mer frequency, TF over GST control); in the test with ELK4 it was 1.24 fold enrichment (6-mer frequency, TF over GST control); in the test with ETV2 it was 1.22 fold enrichment (6-mer frequency, TF over GST control); in the test with ELF3 it was 1.27 fold enrichment (6-mer frequency, TF over GST control); with ETV1 it was 1.19 fold enrichment (6-mer frequency, TF over GST control).
